High-throughput results from PubChem BioAssay.
ADAM10 inh: human ADAM10 inhibitors, primary screen, biochemical, QFRET, HTS; recombinant ADAM10, EDANS/DABCYL FRET peptide cleavage, 3 h; inhibition, % at 7 µM; 0.62% of 370,000 active; AID 720582, 2013;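 active = inhibition above a per-campaign cutoff equal to the mean of compounds falling between control-based bounds plus 3 SD, cut at about 20% in these data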;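 also: 0% = DMSO wells while the 100% control is not disclosed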
ADAM17 inh: ADAM17 inhibitors, primary screen, biochemical, QFRET | recombinant ADAM17, EDANS/DABCYL FRET peptide cleavage | inhibition, % at 6.95 µM | 0.83% of 370,000 active;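 active = inhibition above the mean of compounds lying between control limits plus 3 SD, set per campaign, cut at about 8.5% in these data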;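 also: 0% = DMSO-only wells as the low control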
Target sequence (P78536 215-824 limits assumed): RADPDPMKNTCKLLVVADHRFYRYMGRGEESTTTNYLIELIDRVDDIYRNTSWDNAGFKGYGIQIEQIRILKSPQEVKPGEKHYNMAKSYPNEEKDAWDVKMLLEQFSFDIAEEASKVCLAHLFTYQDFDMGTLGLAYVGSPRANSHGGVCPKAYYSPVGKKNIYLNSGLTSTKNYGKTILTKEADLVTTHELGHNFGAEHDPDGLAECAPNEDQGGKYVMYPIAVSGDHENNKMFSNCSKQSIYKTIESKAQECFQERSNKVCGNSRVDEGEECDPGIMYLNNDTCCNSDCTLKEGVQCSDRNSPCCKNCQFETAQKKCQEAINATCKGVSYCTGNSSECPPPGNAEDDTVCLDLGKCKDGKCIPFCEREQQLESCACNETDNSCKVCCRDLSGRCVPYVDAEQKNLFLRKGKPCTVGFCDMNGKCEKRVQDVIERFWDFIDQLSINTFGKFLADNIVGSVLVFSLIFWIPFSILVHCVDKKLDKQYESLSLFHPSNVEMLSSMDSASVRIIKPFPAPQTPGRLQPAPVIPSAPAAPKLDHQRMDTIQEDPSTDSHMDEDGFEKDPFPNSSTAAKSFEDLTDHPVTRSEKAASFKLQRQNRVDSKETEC
V-ATPase pHluor: regulators of yeast V-ATPase proton pumping, primary screen, pHLuorin cytosolic pH fluorescence; S. cerevisiae; response, % at 10 µM; 0.37% of 350,000 active; AID 504577, 2011; in the data active = response mostly above about 7.3%, no sharp cut-off; inactive = mostly below about 5.4%; also: actives read high
proKLK7 act: proKLK7 zymogen activators, primary screen, biochemical, fluorescence intensity; Kallikrein-7 (Homo sapiens), P49862; purified proKLK7, EDANS-DABCYL substrate fluorescence; 100% is mature enzyme control, 0% vehicle; activation, % at 7 µM; 0.9% of 370,000 active;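 active = activation above the mean of all tested compounds plus 3 SD, computed per campaign excluding outliers beyond control limits, cut at about 13% in these data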
KLK7 act conf: proKLK7 zymogen activators, confirmation, biochemical, fluorescence intensity, triplicate; shares compounds with proKLK7 act; purified proKLK7, EDANS-DABCYL substrate fluorescence; scaled: vehicle 0, mature enzyme 100; activation, % at 7 µM; 68% of 3,200 active;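 active = activation, as change over the incubation, above the mean of all tested compounds plus 3 SD, cut at about 13% in these data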
EDANS interfere: EDANS-DABCYL substrate optical interference, artefact control for kallikrein-7 zymogen activator project, biochemical, fluorescence intensity, high throughput | shares compounds with proKLK7 act | no enzyme, 4 h; solvent 0%, active enzyme control 100% | activation, % at 7 µM | 80% of 3,200 active | AID 686952, 2013;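 active = activation above the all-compound mean plus 3 SD, ignoring values outside control-based bounds, cut at about 4.8% in these data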;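 also: value is the 4 h activation minus the activation read at time zero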
K7 EDANS ctr: EDANS fluorescence interference in dose response, no enzyme. shares compounds with proKLK7 act. EDANS-DABCYL peptide fluorescence interference. EC50, µM. 20% of 250 active. AID 720493;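 active = compounds that raise the fluorescence signal in this interference counterscreen, with EC50 at or below 10 µM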;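 also: intact quenched peptide substrate alone read at 355 nm excitation and 520 nm emission; signal is fluorescence gain from T0 to T4 after four hours at room temperature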
Active calls of the source: *; i = inactive; x = no result shown. Most compounds without a hit are left out; they make up all but 2.3% or so of the library.

SMILES | ADAM10 inh | ADAM17 inh | V-ATPase pHluor | proKLK7 act | KLK7 act conf | EDANS interfere | others
CN(C)CCCNS(=O)(=O)c1ccc(N2CCC(c3ccc(Cl)cc3)=N2)cc1 | i | i | x | 24.0* | 65.6* | 61.6*
CC(=O)O[C@@H]1CCC[C@@]2(C(=O)Nc3ccccc32)[C@H]1NC(=O)C(C)C | -2.9 | -1.0 | x | 1.1 | x | x
COc1ccc2oc(=O)c(/C(N)=N/NC(=O)c3ccncc3)cc2c1 | -73.4 | -33.2 | -6.5 | 14.9* | 121.5* | 134.7*
Cc1ccc2nc(NCCCO)nc(-c3ccccc3)c2c1 | i | -205.4 | -2.9 | -0.4 | x | x
Cn1c(=O)c2c(C(=O)O)cc(-c3ccccc3)nc2n(Cc2ccccc2)c1=O | -66.2 | -26.9 | -0.3 | 37.5* | 58.8* | 65.3*
Cc1ccc([N+](=O)[O-])cc1NC(=O)c1ccccc1 | 1.4 | -2.8 | 0.2 | 0.1 | x | x
CCOc1ccccc1C(=O)Oc1ccc2ccc(=O)oc2c1 | i | -272.0 | -0.1 | 190.2* | 304.6* | 248.4*
COc1ccc(-c2cc(C(=O)NN=Cc3ccccc3[N+](=O)[O-])[nH]n2)cc1 | -7.2 | -0.8 | x | -0.1 | x | x
O=[N+]([O-])c1ccc(Nc2ccccc2)nc1 | 5.0 | 1.7 | -2.5 | 0.2 | x | x
Cc1nn2c3ccccc3n(CCN3CCCCC3)c2nc1=O | -275.3 | -82.8 | -4.6 | 55.3* | 8.2 | 11.8*
O=C(Nc1ccc2nsnc2c1)NC1CCCCC1 | i | -166.1 | 4.4 | 21.0* | 27.8* | 29.0*
O=C(Nc1ccc(N2C(=O)CC(c3ccccc3)C2=O)c(Cl)c1)c1ccccn1 (stereo unspecified) | 7.6 | 1.9 | x | x | x | x
COC(=O)COc1ccc(-c2ccccc2)cc1C=O | -109.3 | -32.4 | 0.9 | 13.6* | -12.1 | -16.1
O=C(Nc1ccc(-c2cn3ccsc3n2)cc1)c1ccc(F)c(S(=O)(=O)N2CCOCC2)c1 | -10.7 | -7.7 | -0.8 | 17.7* | -0.7 | 6.1*
CCOC(=O)c1nn(-c2ccc(F)cc2)c2nc(-c3ccccc3)c(C#N)c(=O)n12 | -416.3 | -135.0 | 2.5 | 40.1* | 138.2* | 146.4*
Cc1ccc(-c2cn3cccnc3n2)cc1NC(=O)c1cccs1 | i | i | 2.7 | 33.0* | 35.2* | 39.0*
O=C1Nc2ccc(S(=O)(=O)NCc3ccco3)c3cccc1c23 | -494.2 | -160.2 | -0.9 | 27.8* | 39.7* | 36.8*
C[C@H](CO)N1C[C@H](C)[C@@H](CN(C)S(C)(=O)=O)Oc2ccc(NC(=O)Nc3ccc(C(F)(F)F)cc3)cc2C1=O | 0.5 | 3.0 | 0.9 | -0.2 | x | x
COc1ccc(C2=NCCc3cc(OC)c(OC)cc32)cc1 | -36.9 | -14.1 | -1.4 | 30.2* | 11.2 | 12.9*
CNc1cncc(-c2ccc(CN(C)C)cc2)n1 | i | i | x | 116.0* | 72.3* | 82.2*
CC(C(=O)O)N1c2cccc3cccc(c23)S1(=O)=O (stereo unspecified) | -296.1 | -122.7 | 2.4 | 21.6* | 26.5* | 28.0*
COc1ccc2ccccc2c1-c1c(C(=O)c2ccc(Br)cc2)[nH]c(N)c1C(=O)NC1CCCCC1 | 4.7 | 1.1 | x | x | x | x
CC(=O)OCCc1c2ccccc2c(CCCN(C)C)c2ccccc12 | i | -481.5 | 7.6 | 15.6* | -7.8 | -7.2
CNc1cncc(-c2ccc(OC)cc2)n1 | i | i | x | 25.3* | 49.0* | 40.6* | K7 EDANS ctr=>69.5
COC(=O)CC1=C(C(=O)OC)[C@@H](c2ccccc2[N+](=O)[O-])C(C#N)=C(N)O1 | -39.9 | -13.0 | -0.5 | 38.5* | 89.8* | 71.0* | K7 EDANS ctr=8.67*
SMILES | ADAM10 inh | ADAM17 inh | V-ATPase pHluor | proKLK7 act | KLK7 act conf | EDANS interfere | others
COC1=C[C@H](C(=O)NCc2ccc(OC)cc2)C(C)C(c2ccccc2)CC1=O (stereo partly specified) | -5.5 | -1.5 | x | -0.2 | x | x
COc1ccc(/C=N/n2c(-c3n[nH]c4c3CCC4)n[nH]c2=S)cc1OC | 3.9 | 8.4 | -4.3 | -0.2 | x | x
CC(O)(c1ccccc1)c1nc(-c2ccc(Cl)cc2)cs1 (stereo unspecified) | 11.4 | -1.0 | x | 3.8 | x | x
O=C(CSc1nnc(CNc2ccc(F)cc2)o1)N1CCN(C(=O)c2ccco2)CC1 | -1.0 | -1.9 | -0.4 | -0.6 | x | x
CCCSC1=C(C#N)C(c2ccc(OC)cc2)C2=C(CC(C)(C)CC2=O)N1 (stereo unspecified) | -39.1 | -13.3 | -3.8 | 16.5* | -1.1 | -0.6
COC(=O)c1cc2c(c3c4cc(F)ccc4n(S(=O)(=O)c4ccccc4)c13)C(=O)N(Cc1ccco1)C2 | -7.9 | -3.8 | x | -1.4 | x | x
Cc1ccc(NS(=O)(=O)c2cccc(C(=O)N3CCOCC3)c2)cc1 | 5.6 | -0.2 | 1.8 | 0.3 | x | x
Cc1cc(C)cc(Oc2coc3c(CN(C)C)c(O)ccc3c2=O)c1 | i | i | -3.9 | 71.1* | 68.8* | 80.4*
C=CCNC(=O)CN1c2cccc3cccc(c23)S1(=O)=O | -159.9 | -70.0 | 3.7 | 13.1* | 4.1 | 7.1*
COc1cc(=O)oc(C=O)c1C | -9.9 | -0.1 | x | 0.2 | x | x
CCOC(=O)C1=C(C(=O)OCC)C2N(Cc3ccc(Br)cc3)c3ccccc3[C@@]23C[C@@H](C(=O)OC)N(S(=O)(=O)c2ccc(Br)cc2)C3=N1 (stereo partly specified) | -3.7 | -3.6 | x | 0.1 | x | x
Cc1oc2c(cc(NS(=O)(=O)c3ccc4c5c(cccc35)C(=O)N4)c3ccccc32)c1C(=O)OC(C)C | -145.7 | -59.4 | 0.9 | 23.9* | 56.9* | 52.6*
CCC[C@H]1[C@@H](NC(=O)c2ccc(Cl)cc2)CC[C@@]23CCCN2C(=O)CCC[C@@H]13 | -5.3 | -5.1 | x | x | x | x
CNS(=O)(=O)c1ccc2c3c(cccc13)C(=O)N2 | i | -341.0 | 1.6 | 48.8* | 61.1* | 71.5*
COCC(C)NC(=O)c1cccc([N+](=O)[O-])c1 (stereo unspecified) | 8.8 | 4.9 | -1.9 | -0.4 | x | x
Cc1ccc(S(=O)(=O)N2CC3(COC(C)(C)OC3)C[C@H]2CON2C(C)(C)CCCC2(C)C)cc1 | 0.0 | -1.8 | x | x | x | x
